About 83,000 compounds went through this panel and 20% of them were active in at least one assay; those are over-represented in the sample as a whole.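 48-hour exposure, single concentration, 96-well plates; percent growth endpoint where 0 means no net growth. Active: below 10.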 Values without a mark were called inactive. Active and inactive are the calls of the source.
Key:
Assay in all cases: NCI-60 one-dose screen, 48 h (100 = growth as untreated, 0 = no growth, -100 = all killed)
Conditions in all cases: 10 µM unless noted
[1] = system: SR leukemia
[2] = system: RPMI-8226 leukemia
[3] = system: OVCAR-8 ovarian
[4] = system: OVCAR-5 ovarian
[5] = system: OVCAR-4 ovarian
[6] = system: SK-OV-3 ovarian
[7] = system: IGROV1 ovarian
[8] = system: OVCAR-3 ovarian
[9] = system: HS 578T breast
[10] = system: NCI/ADR-RES ovarian
[11] = system: T-47D breast
[12] = system: BT-549 breast
[13] = system: MDA-MB-435 melanoma
[14] = system: SW-620 colon
[15] = system: MCF7 breast
[16] = system: HCT-116 colon
[17] = system: HCC-2998 colon
[18] = system: KM12 colon

SMILES | growth [1] | growth [2] | growth [3] | growth [4] | growth [5] [%] | growth [6] | growth [7] | growth [8] | growth [9] | growth [10] | growth [11] | growth [12] | growth [13] | growth [14] | growth [15] | growth [16] | growth [17] | growth [18]
CCN(CCC#N)c1ccccc1 | 96.4% | 98% | 103% | 102% | 100 | 114% | 115% | 113% | 91.8% | 105% | 101% | 110% | 109% | 101% | 105% | 105% | 109% | 114%
CSC1=N/C(=C\c2cccc(OCc3ccc(Cl)cc3)c2)C(=O)N1 | 80.9% | 67.7% | 86.1% | 106% | 56.9 | 98.5% | 86.7% | 84.2% | 104% | 79% | 59.4% | 88.1% | 80.6% | 88.1% | 83% | 88.8% | 93% | 79.8%
Clc1ccc(C2=NN[C@H](c3cn(-c4ccccc4)nc3-c3ccccc3)C2)cc1 | 104% | 87.5% | 33.6% | 83.6% | 68.1 | 61.6% | 79.5% | 58.6% | 74.2% | 55.9% | 46.4% | 92.7% | 47.3% | 48.7% | 66.2% | 0.0078% (active) | 90.7% | 74%
O=C(N/N=C/c1ccccc1O)c1ccncc1 | 49.4% | 53.9% | 52.3% | 71.1% | 48.9 | 63.1% | 53.8% | 18.2% | 94.3% | 38.1% | 33.6% | 57% | 82.5% | 66.1% | 23.1% | 48.7% | 64.5% | 34.3%
O=C(Nc1ccc(Cl)cc1)c1cc(-c2ccc(Cl)cc2)c2sc(=O)[nH]c2n1 | 2% (active) | -6.18% (active) | 4.75% (active) | 32% | 13 | -24.3% (active) | 28.1% | 1.82% (active) | -14.4% (active) | 5.64% (active) | -22.8% (active) | 1.28% (active) | 7.39% (active) | 8.1% (active) | 0.758% (active) | 0.269% (active) | 19.1% | 4.21% (active)
CC(C)(C)[Si](C)(C)OC1[C@@H](O[Si](C)(C)C(C)(C)C)[C@@H](CNC(=O)NC(=O)NC(=O)CCl)O[C@H]1n1cnc2c(NC(=O)Nc3ccccc3)ncnc21 (stereo not given in full) | -10.7% (active) | 46.8% | 25.1% | 74.1% | 58.1 | 97.3% | -51.8% (active) | -6.77% (active) | 74.3% | 50.4% | 77% | 71.7% | 76.3% | 85.4% | 37.8% | 17.6% | 75.5% | –
COc1cc(C2CC(=O)Nc3c2cnn3C)cc(OC)c1OC (stereo not given) | 103% | 112% | 103% | 109% | 113 | 95.1% | 108% | 106% | 111% | 105% | 96.1% | 99.4% | 105% | 108% | 97.1% | 100% | 108% | 105%
O=C(CCCCCCN1CC(=O)N2[C@@H](c3ccc(Cl)c(Cl)c3)c3[nH]c4ccccc4c3C[C@H]2C1=O)NO | 7.56% (active) | 6.04% (active) | 50.3% | 46.3% | 45.6 | 73.6% | -10.5% (active) | 35.3% | 64.8% | 93.3% | 27.9% | 63.7% | 47.3% | 33% | 29% | 23.2% | 61.9% | 69.8%
Clc1ccccc1CNc1c2ccccc2nc2ccccc12 | 0.495% (active) | -26.9% (active) | 23.8% | 32.6% | 13.1 | 54.9% | 17.8% | 53.6% | 50% | 23.8% | 30.4% | 38.1% | 27.2% | 9.61% (active) | -0.21% (active) | 8.1% (active) | -17.2% (active) | 22%
NNC(=O)CSc1nc2scc(-c3ccccc3)c2c(=O)n1-c1ccccc1 | 83% | 109% | 123% | 98% | 92.8 | 120% | 102% | 99.5% | 89.2% | 103% | 104% | 131% | 121% | 112% | 97.8% | 91.9% | 84.2% | 108%
O=c1oc2ccccc2cc1-c1cc(-c2ccc(-c3cc(-c4cc5ccccc5oc4=O)nc(-c4cc5ccccc5oc4=O)c3)cc2)cc(-c2cc3ccccc3oc2=O)n1 | 93.7% | 98.2% | 103% | 119% | 100 | 94.3% | 105% | 110% | 104% | 108% | 91.1% | 106% | 114% | 110% | 68.6% | 97% | 110% | 103%
CCC1=CC2CN(C1)Cc1c([nH]c3ccccc13)[C@@](C(=O)OC)(c1cc3c(cc1OC)N(C)[C@H]1[C@@](O)(C(=O)OC)[C@H](OC(C)=O)[C@]4(CC)C=CCN5CC[C@]31[C@@H]54)C2 (stereo not given in full) | 6.9% (active) | 31.4% | 21.3% | 15.6% | 29.6 | 7.75% (active) | 35.7% | -29.6% (active) | 29.1% | -16.1% (active) | 76.1% | -27.2% (active) | 2.28% (active) | 29.1% | 8.05% (active) | -9.83% (active) | -36% (active) | 0.29% (active)
COc1cc(OC)c(Cl)cc1N | 109% | 104% | 104% | 111% | 109 | 100% | 114% | 103% | 77.9% | 109% | 98.8% | 123% | 98.2% | 102% | 95.5% | 106% | 106% | 107%
CC(=O)CC(c1ccc([N+](=O)[O-])cc1)c1c(O)c2ccccc2oc1=O (stereo not given) | 92.9% | 108% | 105% | 100% | 110 | 108% | 107% | 109% | 97.9% | 105% | 95.7% | 88.5% | 103% | 101% | 102% | 101% | 105% | 98.5%
Cc1ccc(NC(=O)c2cc(NCc3cc(O)ccc3O)ccc2O)cc1 | 20.3% | 20.2% | 81.8% | 125% | 89.1 | 98.6% | 97.9% | 71% | 86.4% | 95.8% | 75.6% | 63.8% | 106% | 106% | 75.7% | 97% | 106% | 91%
O=C(NO)c1ccc(CNc2cccc3nc(C4CC4)n(-c4ccccc4)c(=O)c23)cc1 | 1.62% (active) | -26.6% (active) | -15.4% (active) | 35.7% | 11.5 | 16% | 8.21% (active) | 0.886% (active) | 39.8% | -10.7% (active) | 22.9% | 64% | 10.3% | 0.537% (active) | 27.6% | -22.1% (active) | 36% | 8.66% (active)
C=C1C[C@@]2(C)C(CC[C@]3(C)C2CC=C2C4CC(C)(C)C[C@@H](OC(=O)/C(C)=C\C)[C@]4(C(=O)O)CC[C@]23C)C(C)(C)C1=O (stereo not given in full) | -0.663% (active) | -15.6% (active) | 15% | 7.88% (active) | 39.4 | 86.2% | 1.07% (active) | -16.8% (active) | 51.3% | 9.03% (active) | -11.3% (active) | -19.7% (active) | -12.4% (active) | -29.1% (active) | 8.17% (active) | -78.5% (active) | -79.9% (active) | 3.05% (active)
